From PubChem BioAssay AID1159580 (chemical genetic matrix, 2015)
“And” between values parts separate entries of the source, which are not always exact repeats. Equal entries are not always repeated. The campaign covered roughly 5,500 compounds. About 2,000 (36%) were called active. Roughly 18% stayed inconclusive and do not appear here. Rule as the data show it: active = normalized growth mostly below about 0.91 (no sharp cut-off); inconclusive = no clear call, values can overlap the other calls; inactive = mostly above about 0.92. Some of the results follow.

Experiment: chemical genetic growth profiling, strain panel (AID 1159580);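 also: tested at 20 µM; growth read once vehicle control cultures reached saturation at 30 °C; 1 = growth at the plate median or of vehicle wells; lower values mean less growth of the strain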
Conditions: S. cerevisiae deletion strains, growth OD

Measured: normalized growth

NCC(O)c1ccc(O)cc1 (stereo not given)
inactive: locus YAL013W, strain DEP1, stronger effect = lower value 0.996 and 1.01 | locus YAL021C, strain ccr4, stronger effect = lower value 1.01 | locus YAL026C, strain drs2, stronger effect = lower value 1.01 | locus YAL030W, strain snc1, stronger effect = lower value 0.997 | locus YAL040C, strain CLN3, stronger effect = lower value 1 | locus YBL061C, strain skt5, stronger effect = lower value 1.01 | locus YBR009C, strain hhf1, stronger effect = lower value 0.995 | locus YBR021W, strain FUR4, stronger effect = lower value 0.987 | locus YBR023C, strain chs3, stronger effect = lower value 0.998 | locus YBR171W, strain sec66, stronger effect = lower value 0.995 | locus YBR229C, strain ROT2, stronger effect = lower value 0.977 | locus YBR231C, strain swc5, stronger effect = lower value 1.02 | locus YBR279W, strain paf1, stronger effect = lower value 1.02 | locus YCL011C, strain gbp2, stronger effect = lower value 1.03 | locus YCL016C, strain dcc1, stronger effect = lower value 1.03 | locus YCL029C, strain bik1, stronger effect = lower value 0.966 | locus YCL061C, strain MRC1 (second series), stronger effect = lower value 1.01 | locus YCL069W, strain vba3, stronger effect = lower value 1 | locus YCR088W, strain abp1, stronger effect = lower value 0.993 | locus YDL005C, strain med2, stronger effect = lower value 0.998 | locus YDL035C, strain GPR1, stronger effect = lower value 1.01 | locus YDL040C, strain nat1, stronger effect = lower value 0.999 | locus YDL074C, strain BRE1, stronger effect = lower value 1 | locus YDL101C, strain DUN1, stronger effect = lower value 0.987 | locus YDL134C, strain PPH21, stronger effect = lower value 0.996 | locus YDL185W, strain tfp1, stronger effect = lower value 0.977 | locus YDL192W, strain arf1, stronger effect = lower value 0.984 | locus YDR001C, strain nth1, stronger effect = lower value 1.01 | locus YDR069C, strain doa4, stronger effect = lower value 0.996 | locus YDR101C, strain arx1, stronger effect = lower value 0.987 | locus YDR137W, strain rgp1, stronger effect = lower value 1.02 | locus YDR150W, strain NUM1, stronger effect = lower value 1.01 and 1 | locus YDR159W, strain sac3, stronger effect = lower value 0.963 | locus YDR162C, strain NBP2, stronger effect = lower value 0.999 | locus YDR195W, strain ref2 0.947 | locus YDR297W, strain sur2, stronger effect = lower value 1.02 | locus YDR318W, strain mcm21, stronger effect = lower value 0.963 | locus YDR334W, strain swr1, stronger effect = lower value 1 | locus YDR335W, strain msn5, stronger effect = lower value 1.01 | locus YDR363W, strain ESC2, stronger effect = lower value 1 | locus YDR388W, stronger effect = lower value 0.97 | locus YDR392W, strain spt3, stronger effect = lower value 0.995 | locus YDR502C, strain sam2, stronger effect = lower value 0.988 | locus YEL003W, strain gim4, stronger effect = lower value 1.01 | locus YEL037C, strain rad23, stronger effect = lower value 1.01 | locus YEL061C, strain CIN8 (second series), stronger effect = lower value 0.999 | locus YEL061C, strain CIN8, stronger effect = lower value 1 | locus YER002W, strain NOP16, stronger effect = lower value 1 | locus YER015W, strain faa2, stronger effect = lower value 1.01 | locus YER016W, strain bim1, stronger effect = lower value 0.999 | locus YER110C, stronger effect = lower value 0.976 | locus YER111C, strain swi4, stronger effect = lower value 1.01 | locus YER155C, strain BEM2 (second series), stronger effect = lower value 0.977 | locus YER155C, strain BEM2, stronger effect = lower value 0.99 | locus YER167W, strain BCK2, stronger effect = lower value 0.992 | locus YFR010W, strain ubp6, stronger effect = lower value 0.998 | locus YGL078C, strain dbp3, stronger effect = lower value 0.988 | locus YGL086W, strain mad1, stronger effect = lower value 0.993 | locus YGL167C, strain pmr1, stronger effect = lower value 0.997 | locus YGL173C, strain kem1, stronger effect = lower value 1.01 | locus YGL227W, strain vid30, stronger effect = lower value 0.995 | locus YGL240W, strain doc1, stronger effect = lower value 0.985 | locus YGL248W, strain PDE1, stronger effect = lower value 0.989 | locus YGL253W, strain hxk2, stronger effect = lower value 1.03 | locus YGR078C, strain PAC10, stronger effect = lower value 0.989 and 1.03 | locus YGR135W, strain pre9, stronger effect = lower value 0.984 | locus YGR229C, strain SMI1, stronger effect = lower value 1 and 1.01 | locus YGR252W, strain gcn5, stronger effect = lower value 1.03 | locus YHR013C, strain ard1, stronger effect = lower value 0.978 | locus YHR027C, strain rpn1, stronger effect = lower value 1.01 | locus YHR030C, strain SLT2, stronger effect = lower value 0.983 and 0.979 | locus YHR079C, strain IRE1 (second series), stronger effect = lower value 0.975 | locus YHR079C, strain IRE1, stronger effect = lower value 0.982 | locus YHR094C, strain hxt1, stronger effect = lower value 0.986 | locus YHR129C, strain ARP1, stronger effect = lower value 0.994 | locus YHR142W, strain chs7, stronger effect = lower value 1.02 | locus YHR200W, strain rpn10, stronger effect = lower value 0.98 | locus YIL066C, strain RNR3, stronger effect = lower value 0.998 | locus YIL073C, strain SPO22, stronger effect = lower value 0.986 | locus YIL125W, strain kgd1, stronger effect = lower value 0.982 | locus YIR030C, strain dcg1, stronger effect = lower value 0.983 | locus YJL092W, strain hpr5, stronger effect = lower value 1.01 | locus YJL095W, strain BCK1 (second series), stronger effect = lower value 1.01 | locus YJL095W, strain BCK1, stronger effect = lower value 0.962 and 1 | locus YJL115W, strain asf1, stronger effect = lower value 1.01 | locus YJL129C, strain trk1, stronger effect = lower value 1.01 | locus YJL134W, strain LCB3, stronger effect = lower value 0.995 | locus YJL154C, strain vps35, stronger effect = lower value 0.99 | locus YJL164C, strain tpk1, stronger effect = lower value 0.994 | locus YJL166W, strain qcr8, stronger effect = lower value 0.999 | locus YJL168C, strain set2, stronger effect = lower value 0.976 | locus YJL187C, strain SWE1 (second series), stronger effect = lower value 0.988 | locus YJR043C, strain POL32, stronger effect = lower value 0.994 | locus YJR066W, strain TOR1, stronger effect = lower value 0.919 | locus YJR075W, strain HOC1, stronger effect = lower value 0.993
